For 24 compounds, survival results are on record in PubChem BioAssay AID463173 (ICCB-Longwood Screening Facility, Harvard Medical School, 2010).

Out of some 52,000 compounds screened, about 4,300 (8.3%) were called active. The entries come from a sample that favours actives as a whole. Unmarked numbers belong to inactive results. Cut-off read from the data, not from the text of the source: active = survival mostly below about 52% (no sharp cut-off); inactive = mostly above about 56%.

The assay relates to DeltatarO mutant. Briefly: S. aureus survival, RN4220 and DeltatarO strains – OD600, teichoic acid synthesis inhibitors, primary screen (AID 463173). To be noted: S. aureus RN4220 wild type/DeltatarO growth, OD600, 18 h, active compounds read low, screened at 18.75 µg/mL (by protocol).
Take `COc1ccccc1N1CCN(C(=O)Cn2ncc3c2-c2cc(C)ccc2OC3)CC1`: the survival is 58%.

As to `CC(C)(C)C1CCc2c(sc(NC(=O)c3ccncc3)c2C(=O)Nc2ccccc2Cl)C1` (centres undefined), the survival is 71%.

In the case of `COc1ccc(CNC(=O)Cn2nc3c(cc2=O)CCCC3)cc1`, the survival is 46% (active).

On to `COc1cccc2sc(N3CCN(C(=O)CS(=O)(=O)c4ccc(Cl)cc4)CC3)nc12`, for which the survival was -4% (active).

Turning to `CCOc1ccccc1NC(=O)c1ccc(C(=O)Nc2ccccc2OCC)cc1`, the survival is 83%.

With `c1ccc(C2=NNC(c3nc4ccccc4[nH]3)C2)cc1` (centres undefined), the survival is 60%.

For `COc1ccccc1N1CCN(C(=O)c2cc(S(=O)(=O)N3CCC(C)CC3)cn2C)CC1`, the survival was 32% (active).

Turning to `CCOc1ccc(CCNC(=O)CCCc2nnc3n(CC)c(=O)c4sccc4n23)cc1OCC`, the survival was 92%.

Regarding `COc1ccc(-c2nc3ccccc3n3c(-c4ccccc4)c4c(=O)n(C)c(=O)n(C)c4c23)cc1`, the survival was 80%.

Turning to `Cc1cccc(NC(=O)c2ccc(-c3ccccc3)s2)c1`, the survival is 82%.

`COc1cccc(CNC(=O)C2CCCN(S(=O)(=O)c3ccc4c(ccn4C)c3)C2)c1` (centres undefined): the survival is 124%.

As for `CC(C)CCNC(=O)c1ccc2c(c1)N(Cc1cccc(Cl)c1)C(=O)c1ccccc1S2`, the survival was 83%.

Consider `COc1cccc(-c2cn3c(n2)sc2cc(C(=O)NCCc4ccc(OC)c(OC)c4)ccc23)c1`, for which the survival was 49%.

As for `CCOc1cccc2cc(-c3nc(-c4ccc(Cl)cc4)c(C)s3)c(=O)oc12`, the survival was 105%.

For the compound `COc1ccc(NC(=O)Cn2c(=O)n(CCC(=O)NCC3CCCO3)c(=O)c3cc(OC)c(OC)cc32)cc1` (centres undefined), the survival was 72%.

As to `CC(=O)Nc1c(C)nn(-c2ccccc2)c1N1CCC(C(=O)NCc2cccc(F)c2)CC1`, the survival is 6% (active).

As for `CCOC(=O)c1cc(C)n(CC2CCC(C(=O)Nc3ccc(C)c(F)c3)CC2)c1C` (centres undefined), the survival is 64%.

As to `COc1ccc(Br)cc1CNC(=O)C(C)n1nc(C)n2c(cc3occc32)c1=O` (centres undefined), the survival was 46% (active).

On to `O=C(/C=C/c1ccco1)NC(=S)NC1CCCCC1`, for which the survival is 115%.

`Cc1cccc(Cn2c(=O)n(-c3cc(C)cc(C)c3)c(=O)c3oc4ccccc4c32)c1`: the survival was 71%.

As to `COc1ccc(CCN2C(=O)NC(NC(=O)c3ccccc3OC)(C(F)(F)F)C2=O)cc1OC` (centres undefined), the survival is 77%.

For `Cc1ccccc1-c1noc(-c2cc3ccccc3oc2=O)n1`, the survival is 85%.

With `Cc1ccc2c(c1)c1c(c(=O)n(Cc3ccccc3)c(=O)n1CC(=O)Nc1ccccc1C)n2C`, the survival was 99%.

For the compound `O=[N+]([O-])c1cc(-c2nc(-c3ccccc3)no2)ccc1N1CCCC1`, the survival is 63%.
